From PubChem
HCMV antiviral – human cytomegalovirus inhibition | AID 1259415 | activity change, negative = inhibition, % at 57.5 µM | actives 4.5% (n = 410,000) | HFF cells, HCMV-luciferase reporter, 72 h; stronger effect = lower value; in the data active = activity change below about -60%; inconclusive = no clear call, values can overlap the other calls; inactive = above about -39%
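Steps: HFFs plated, 16 h 37C; compounds added; HCMV-luciferase added to MOI 1 PFU/cell; 72 h 37C; OneGlo reagent, 5 min room temperature; luminescence read, normalized to controls.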
Pf growth 48h – inhibits P. falciparum growth in the first generation, 48 h | P. falciparum luciferase growth in erythrocytes, 48 h | Potency, µM (titrated, usually from 28.7 µM), most hits filed as inhibitors | actives 5.9% (n = 310,000) | AID 504832
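Here the parasites carry a stable luciferase gene and grow inside erythrocytes in Albumax-based RPMI medium with compound for one erythrocytic cycle. Activity is scored as loss of luminescent signal.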
Pf growth 96h – P. falciparum growth inhibition at 96 hours; actives 6.9% (n = 320,000); Potency, µM (doses to about 28.7 µM), most hits filed as inhibitors; P. falciparum luciferase reporter growth, 96 h; AID 504834
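Infected RBCs, 2% Hct / 0.05% parasitemia final; luciferase-reporter P. falciparum; cpd 96 h, 37 C, 5% CO2; luciferase detection reagent; luminescence.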
HCV inhibitor – HCV inhibition | Huh7.5.1 HCVcc-Cre infection, luciferase reporter, 44 h | Potency, µM (titrated, usually from 41.8 µM), hits mostly inhibitors | actives 3.4% (n = 340,000) | AID 651820
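Antiviral activity was scored by luciferase reporter output from cells infected with HCVcc-Cre (~0.5 moi) in presence of compound, 44 h infection period, cells seeded 1,000/well 4 h prior.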
Hits are given with their value; 0 = inactive; ? = inconclusive; - = no result given; ! = not confirmed by another sample; [ ] = remark or other dose. Sampled rows, rich in hits. Any-hit rate of the full collection: about 13%. Unless noted, calls follow the shape of the dose curve; as a rule, active = well fitted inhibition curve with a large enough effect; inconclusive = small, poorly fitted or top-dose-only effect, or another doubt; inactive = no such curve, though single readings can be large or run the other way.

SMILES	HCMV antiviral	Pf growth 48h	Pf growth 96h	HCV inhibitor
Cc1cc(C)cc(N2C(=O)CSC23C(=O)N(Cc2c(F)cccc2Cl)c2ccccc23)c1 (stereo unspecified)	0	-	-	-
O=C(Nc1ccc(Br)cc1)c1cccc(S(=O)(=O)N2CCc3ccccc32)c1	-61	-	-	-
COc1ccc(CC(=O)N(Cc2ccccc2)c2cccc(C)c2)cc1OC	?	?	10µM	-
CCCCSc1nnc(-c2ccc(NC(C)=O)cc2)n1C	0	0	7.4µM	0
O=C(NC(CC(=O)N1CCN(c2ccccc2O)CC1)c1ccccc1)c1ccccc1Cl (stereo unspecified)	0	10µM	?	?
CCCC(=O)N1CCC2(CC1)CN(C(=O)Nc1cccc(F)c1)[C@H](CO)c1c2c2ccc(OC)cc2n1C	0	-	-	-
COC(=O)c1c(-c2cccc3ccccc23)csc1NC(=O)Cc1ccc(OC)c(OC)c1	?	-	2.6µM	5.6µM
Cc1cc(F)ccc1NC(=O)CN1C(=O)CCc2cc(S(=O)(=O)N3CCOCC3)ccc21	0	-	-	-
CN(C(=O)c1cccc(NC(=O)Cc2ccc(NC(=O)C3CCCN(C(=O)CCc4ccccc4)C3)cc2)c1)C1CCCCC1 (stereo unspecified)	-75	-	-	3.2µM
CS(=O)(=O)Nc1nnc(SCC(=O)N(c2ccccc2)c2ccccc2)s1	0	0	2.6µM	0
Cc1ccc(-n2nc3c(=O)n(CCCC(=O)NCc4cccc(F)c4)nc(C)c3c2C)cc1	?	10µM	0	?
COc1ccc(N=C(C)c2c(O)n(C3CCCCC3)c(=O)[nH]c2=O)c(OC)c1	0	0	0	0
Cc1cccc(C)c1OCC(O)CN1CCN(c2ccccc2)CC1 (stereo unspecified)	0	0	0	0
CNc1ccccc1C(C)(C)c1cc(C)[nH]n1	-65	0	0	0
CCOc1ccc(Br)cc1S(=O)(=O)Nc1ccc(N2CCOCC2)cc1	0	-	?	0
Cc1ccc(C(C)C)c(OCC(O)CN(C)Cc2ccccc2)c1 (stereo unspecified)	-70	-	2.1µM	?
CCCOc1c(Cl)cc(C(=O)N(Cc2cccc(OC)c2)C2CCS(=O)(=O)C2)cc1Cl (stereo unspecified)	0	-	-	-
Cc1ccc(S(=O)(=O)CC2CSc3nc4ccccc4n32)cc1 (stereo unspecified)	-72	0	0	?
CCOc1ccc2oc(-c3ccccc3)c(C(=O)O)c2c1	0	0	-	0
CC(=O)Nc1cccc(-n2cc3c(c2-c2ccccc2Cl)c(=O)n(C)c(=O)n3C)c1	0	-	-	-
COC(=O)c1ccc(NC(=O)c2ccc(NC(=O)c3ccco3)cc2)cc1	0	?	0	?
CCOC(=O)c1c(NC(=O)Cc2ccccc2)sc2c1CCN(CC)C2	0	?	?	?
CCCCn1cc(S(=O)(=O)c2ccc(OC)cc2)c(=O)c2cc(F)c(F)cc21	0	-	-	-
Clc1ccc2c(N/N=C/c3cccnc3)ccnc2c1	?	0.66µM	0.83µM	0
CCC1=NN(C(=O)c2cccc(Br)c2)C(O)(c2ccc(Br)cc2)C1 (stereo unspecified)	-71	?	?	16µM
SMILES	HCMV antiviral	Pf growth 48h	Pf growth 96h	HCV inhibitor
CCOC(=O)C1=CCN(S(=O)(=O)c2ccc(F)cc2)C1c1ccc(Cl)cc1 (stereo unspecified)	0	-	-	-
Oc1ccc(Br)cc1-c1nc2cnccn2c1NC1CCCCC1	?	3.3µM	-	?
CCSc1nsc(NC(=O)Nc2ccccc2F)n1	0	0	?	?
COc1ccc(-c2cc(NC=O)c3ncc(-c4ccc(OC)c(OC)c4)n3c2)cn1	0	-	-	-
COc1ccc(CNC(=O)c2ccc3nc(CCc4ccccc4)oc3c2)cc1OC	0	-	-	-
COc1cccc(NC(=O)CSc2nnc(-c3ccco3)c(-c3ccco3)n2)c1	0	0	0	?
Cc1cc(O)c(NC(=O)c2ccc(Br)o2)cc1C	0	12µM	0	0
CCCN(CCC)C(=O)Cn1c(=O)n(-c2cccc(OC)c2)c(=O)c2c(C)c(C(=O)N(C)C)sc21	0	-	-	-
O=C(N=Nc1c(O)[nH]c2ccc(Br)cc12)c1ccco1	0	-	-	-
COc1ccc(Oc2nc(C)nc3c2oc2ccccc23)cc1	-68	0	0	8.9µM
CCCNC(=O)[C@H]1[C@H](CO)[C@H]2Cn3c(ccc(-c4ccc(F)cc4)c3=O)[C@@H]1N2C(=O)NC(C)C	0	-	-	-
O=C(Nc1nc2ccccc2n1CCN1CCOCC1)c1ccc(Cl)cc1	0	13µM	?	0
CCN(CC)c1ccc(NC(=O)c2ccc(Br)o2)c(C)c1	0	7.4µM	-	?
COc1ccc(N(CC(=O)Nc2ccc(Cl)cc2)S(=O)(=O)c2c(C)n[nH]c2C)cc1	?	?	0	0
Cc1cccc(C)c1NS(=O)(=O)c1cc2c3c(c1)CCN3C(=O)CC2	0	0	0	0
Cc1cc(NC(=O)C2CCN(S(=O)(=O)c3c(C)noc3C)CC2)ccc1Br	-60.7!	0	?	0
CSc1ccccc1NC(=O)CSc1cccc[n+]1[O-]	-100	-	-	0
CCCCC(=O)N(c1ccc(C(=O)O)cc1)c1nc(-c2ccc(Cl)cc2)c(CC)s1	0	2.3µM	?	0
Cc1ccc(C)c(NC(=O)c2cc(S(=O)(=O)N3CCN(c4cccc(Cl)c4)CC3)ccc2F)c1	0	-	-	-
CCn1c(CNc2ccc(Cl)cc2)nnc1SCCN1CCCCC1	-106	?	0	?
C#CCOCCOCCOCCNc1nc(N2CCN(C(=O)[C@H]([C@@H](C)O)n3cc(CCCCN)nn3)CC2)nc(N2CCN(C(=O)[C@H](CCCCN)n3cc(CC(C)O)nn3)CC2)n1 (stereo partly specified)	0	0	0	0
COc1ccc(NC(=O)c2cccc(S(=O)(=O)N3CCCCC3)c2)c(OC)c1	-69.0	0	2.94µM	0
CCOc1ccc(NC(=O)CSc2nc3c(oc4ccccc43)c(=O)n2-c2cc(C)cc(C)c2)cc1	0	-	-	-
CCC1C(=NO)C(CC)C(c2ccccc2)NC1c1ccccc1 (stereo unspecified)	-100.7	11.7µM	0	?
C(=C\c1nccc2c1[nH]c1ccccc12)/c1ccccc1	0	1.85µM	2.62µM	?
SMILES	HCMV antiviral	Pf growth 48h	Pf growth 96h	HCV inhibitor
COCCNC(=S)NN=C1CCCCC1	0	0	0[5.75 µM]	?
Nc1nc(N)c(Cc2ccc(Cl)cc2Cl)c(N)n1	-73.5	?	?	?
Cc1nn(CCCC(=O)NCCc2ccccc2)c(=O)c2nn(-c3ccccc3)c(C)c12	0	0	?	0
CCOc1ccccc1/C=C/c1onc(C)c1S(=O)(=O)N1CCC(C(=O)NC(C)(C)C)CC1	0	14.7µM	0	?
COc1ccc2c(c1)c1c(c(=O)n(-c3ccc(OC)c(OC)c3)c(=O)n1Cc1ccccc1C)n2C	0	-	-	-
CCOC(=O)c1c[nH]c2c(Cl)c(Cl)ccc2c1=O	0	0	0	0
S=C(NCCC(c1ccccc1)c1ccccc1)Nc1cccc(Cl)c1	0	0	0	?
CC(=O)SC(C[N+](=O)[O-])c1cn(C(C)=O)c2ccccc12 (stereo unspecified)	-106	?	?	11µM
Cc1cc(OC(C)C(=O)N(Cc2ccco2)Cc2ccccc2F)cc(C)c1Cl (stereo unspecified)	0	-	-	-
Cn1c(-c2cccnc2)cc2cnc(Nc3ccc(F)cc3)cc21	0	-	-	-
COc1ncnc2c1oc1nc(CC(C)C)c3c(c12)CCCC3	0	0	0	0
C=CCn1c(SCC(=O)c2ccc(O)c(O)c2)nnc1-c1cccc(Cl)c1	0	?	0	3.98µM
Cc1ccc(S(=O)(=O)N2CCC(=O)N(C(COCc3ccc(C(F)(F)F)cc3)C(C)C)CC2)cc1 (stereo unspecified)	-	?	10µM	0[8.37 µM]
O=S(=O)(c1ccccc1)c1nnn2c1nc(Nc1ccccc1)c1cc(Cl)ccc12	0	-	-	-
COc1cc(C2c3[nH]c4ccccc4c3C[C@@H]3C(=O)N(Cc4ccco4)CC(=O)N23)cc(OC)c1OC (stereo partly specified)	0	2.3µM	3.7µM	0
CC(C)c1ccc(CNc2nc(-c3ccco3)nn2S(=O)(=O)c2ccc(F)cc2)cc1	0	-	-	-
